Laboratory results: article PMC5540273 (PLoS ONE, 2017)
Where two headings read alike, the source gives them in different places.

Key:
CAMK1 = conditions: concentration: 1 μM, replicates: in singlicate; n = 1
CAMK2A = conditions: concentration: 1 μM, replicates: in singlicate; n = 1
CAMK2B = conditions: concentration: 1 μM, replicates: in singlicate; n = 1
CAMK2D = conditions: concentration: 1 μM, replicates: in singlicate; n = 1
CAMK2G = conditions: concentration: 1 μM, replicates: in singlicate; n = 1
CAMK4 = conditions: concentration: 1 μM, replicates: in singlicate; n = 1
CAMKK1 = conditions: concentration: 1 μM, replicates: in singlicate; n = 1
CAMKK2 = conditions: concentration: 1 μM, replicates: in singlicate; n = 1
CASK = conditions: concentration: 1 μM, replicates: in singlicate; n = 1
CDC2L1 = tested on: T1, CDC2L1; conditions: concentration: 1 μM, replicates: in singlicate; n = 1
T1 construct: gene CDK11B

CDC2L2 = conditions: concentration: 1 μM, replicates: in singlicate; n = 1
CDC2L5 = tested on: T2, CDC2L5; conditions: n = 1
T2 construct: gene CDK13

CDK11 = tested on: T3, CDK11; conditions: concentration: 1 μM, replicates: in singlicate; n = 1
T3 construct: gene CDK19

CDK2 = conditions: concentration: 1 μM, replicates: in singlicate; n = 1
CDK3 = conditions: concentration: 1 μM, replicates: in singlicate; n = 1
CDK4-cyclinD1 = conditions: n = 1
CDK4-cyclinD3 = conditions: n = 1
CDK4 = conditions: n = 1
CDK5 = conditions: concentration: 1 μM, replicates: in singlicate; n = 1
CDK7 = conditions: concentration: 1 μM, replicates: in singlicate; n = 1
[1] = concentration: 1 μM, replicates: in singlicate
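Further: KINOMEscan kinase panel screen.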

COc1ccc(NC(=O)c2ccoc2)cc1-c1ccc(C(=O)NCC2CC2)cc1 [GW810437]
%Inh (CAMK1): 0%
%Inh (CAMK2A): 0%
%Inh (CAMK2B): 0%
%Inh (CAMK2D): 0%
%Inh (CAMK2G): 0%
%Inh (CAMK4): 19%
%Inh (CAMKK1): 15%
%Inh (CAMKK2): 30%
%Inh (CASK): 13%
%Inh (CDC2L1): 14%
%Inh (CDC2L2): 6%
%Inh (CDC2L5; [1]): 16%
%Inh (CDK11): 11%
%Inh (CDK2): 0%
%Inh (CDK3): 2%
%Inh (CDK4-cyclinD1; [1]): 0%
%Inh (CDK4-cyclinD3; [1]): 0%
%Inh (CDK4; [1]): 15%
%Inh (CDK5): 0%
%Inh (CDK7): 26%

Cc1ccc(O)cc1Nc1ccnc2ccc(C(C)(C)C)cc12 [GW856805]
%Inh (CAMK1): 45%
%Inh (CAMK2A): 7%
%Inh (CAMK2B): 10%
%Inh (CAMK2D): 18%
%Inh (CAMK2G): 22%
%Inh (CAMK4): 0%
%Inh (CAMKK1): 3%
%Inh (CAMKK2): 26%
%Inh (CASK): 25%
%Inh (CDC2L1): 12%
%Inh (CDC2L2): 15%
%Inh (CDC2L5; [1]): 36%
%Inh (CDK11): 21%
%Inh (CDK2): 7%
%Inh (CDK3): 0%
%Inh (CDK4-cyclinD1; [1]): 12%
%Inh (CDK4-cyclinD3; [1]): 24%
%Inh (CDK4; [1]): 25%
%Inh (CDK5): 0%
%Inh (CDK7): 42%

COc1cc(Nc2ccnc3cc(-c4ccncc4)ccc23)cc(OC)c1OC.Cl [GW494610]
%Inh (CAMK1): 20%
%Inh (CAMK2A): 0%
%Inh (CAMK2B): 0%
%Inh (CAMK2D): 0%
%Inh (CAMK2G): 7%
%Inh (CAMK4): 0%
%Inh (CAMKK1): 7%
%Inh (CAMKK2): 0%
%Inh (CASK): 15%
%Inh (CDC2L1): 0%
%Inh (CDC2L2): 0%
%Inh (CDC2L5; [1]): 0%
%Inh (CDK11): 2%
%Inh (CDK2): 1%
%Inh (CDK3): 1%
%Inh (CDK4-cyclinD1; [1]): 39%
%Inh (CDK4-cyclinD3; [1]): 0%
%Inh (CDK4; [1]): 27%
%Inh (CDK5): 0%
%Inh (CDK7): 0%

NCCC(NC(=O)c1cc(Br)c(-c2ccnc3[nH]ccc23)s1)c1ccccc1.O=C(O)C(F)(F)F.O=C(O)C(F)(F)F (stereo not shown) [GSK1307810]
%Inh (CAMK1): 43%
%Inh (CAMK2A): 34%
%Inh (CAMK2B): 0%
%Inh (CAMK2D): 29%
%Inh (CAMK2G): 26%
%Inh (CAMK4): 0%
%Inh (CAMKK1): 5%
%Inh (CAMKK2): 9%
%Inh (CASK): 27%
%Inh (CDC2L1): 0%
%Inh (CDC2L2): 6%
%Inh (CDC2L5; [1]): 0%
%Inh (CDK11): 58%
%Inh (CDK2): 0%
%Inh (CDK3): 6%
%Inh (CDK4-cyclinD1; [1]): 38%
%Inh (CDK4-cyclinD3; [1]): 0%
%Inh (CDK4; [1]): 27%
%Inh (CDK5): 0%
%Inh (CDK7): 47%

Fc1cc(Cl)ccc1Nc1ccnc2cc(-c3ccc(CN4CCSCC4)o3)ccc12 [GW560106]
%Inh (CAMK1): 21%
%Inh (CAMK2A): 0%
%Inh (CAMK2B): 0%
%Inh (CAMK2D): 5%
%Inh (CAMK2G): 17%
%Inh (CAMK4): 0%
%Inh (CAMKK1): 25%
%Inh (CAMKK2): 21%
%Inh (CASK): 0%
%Inh (CDC2L1): 0%
%Inh (CDC2L2): 0%
%Inh (CDC2L5; [1]): 0%
%Inh (CDK11): 1%
%Inh (CDK2): 0%
%Inh (CDK3): 0%
%Inh (CDK4-cyclinD1; [1]): 35%
%Inh (CDK4-cyclinD3; [1]): 0%
%Inh (CDK4; [1]): 53%
%Inh (CDK5): 0%
%Inh (CDK7): 0%

Cn1cc(-c2cnc(N)c3c(-c4ccc5c(c4)CCN5C(=O)Cc4ccccc4)csc23)cn1 [GSK2593074]
%Inh (CAMK1): 0%
%Inh (CAMK2A): 29%
%Inh (CAMK2B): 12%
%Inh (CAMK2D): 0%
%Inh (CAMK2G): 13%
%Inh (CAMK4): 0%
%Inh (CAMKK1): 11%
%Inh (CAMKK2): 19%
%Inh (CASK): 23%
%Inh (CDC2L1): 4%
%Inh (CDC2L2): 1%
%Inh (CDC2L5; 1 µM): 0%
%Inh (CDK11): 18%
%Inh (CDK2): 0%
%Inh (CDK3): 1%
%Inh (CDK4-cyclinD1; 1 µM): 0%
%Inh (CDK4-cyclinD3; 1 µM): 0%
%Inh (CDK4; 1 µM): 0%
%Inh (CDK5): 2%
%Inh (CDK7): 19%

Cc1cc(-c2c(-c3ccc(F)cc3)ncn2CCCN2CCOCC2)nc(N)n1 [SB-222517]
%Inh (CAMK1): 17%
%Inh (CAMK2A): 0%
%Inh (CAMK2B): 30%
%Inh (CAMK2D): 0%
%Inh (CAMK2G): 8%
%Inh (CAMK4): 13%
%Inh (CAMKK1): 25%
%Inh (CAMKK2): 0%
%Inh (CASK): 33%
%Inh (CDC2L1): 0%
%Inh (CDC2L2): 8%
%Inh (CDC2L5; [1]): 0%
%Inh (CDK11): 22%
%Inh (CDK2): 0%
%Inh (CDK3): 18%
%Inh (CDK4-cyclinD1; [1]): 0%
%Inh (CDK4-cyclinD3; [1]): 0%
%Inh (CDK4; [1]): 24%
%Inh (CDK5): 14%
%Inh (CDK7): 11%

COc1cccc(-c2nc(-c3ccccc3)[nH]c2-c2ccncc2)c1 [SB-610250]
%Inh (CAMK1): 1%
%Inh (CAMK2A): 0%
%Inh (CAMK2B): 0%
%Inh (CAMK2D): 0%
%Inh (CAMK2G): 2%
%Inh (CAMK4): 0%
%Inh (CAMKK1): 0%
%Inh (CAMKK2): 0%
%Inh (CASK): 15%
%Inh (CDC2L1): 0%
%Inh (CDC2L2): 0%
%Inh (CDC2L5; [1]): 0%
%Inh (CDK11): 22%
%Inh (CDK2): 2%
%Inh (CDK3): 24%
%Inh (CDK4-cyclinD1; [1]): 0%
%Inh (CDK4-cyclinD3; [1]): 7%
%Inh (CDK4; [1]): 0%
%Inh (CDK5): 0%
%Inh (CDK7): 0%

O=C(Nc1n[nH]c2cc(-c3cccs3)ccc12)C1CC1 [SB-731284]
%Inh (CAMK1): 11%
%Inh (CAMK2A): 0%
%Inh (CAMK2B): 0%
%Inh (CAMK2D): 0%
%Inh (CAMK2G): 0%
%Inh (CAMK4): 0%
%Inh (CAMKK1): 17%
%Inh (CAMKK2): 0%
%Inh (CASK): 49%
%Inh (CDC2L1): 0%
%Inh (CDC2L2): 0%
%Inh (CDC2L5; [1]): 85%
%Inh (CDK11): 0%
%Inh (CDK2): 65%
%Inh (CDK3): 16%
%Inh (CDK4-cyclinD1; [1]): 0%
%Inh (CDK4-cyclinD3; [1]): 18%
%Inh (CDK4; [1]): 8%
%Inh (CDK5): 0%
%Inh (CDK7): 48%

Nc1ncc(-c2ccc3nccc(-c4ccncc4)c3c2)cc1S(=O)(=O)N1CCCCC1 [GSK1693850]
%Inh (CAMK1): 18%
%Inh (CAMK2A): 4%
%Inh (CAMK2B): 0%
%Inh (CAMK2D): 0%
%Inh (CAMK2G): 14%
%Inh (CAMK4): 0%
%Inh (CAMKK1): 24%
%Inh (CAMKK2): 33%
%Inh (CASK): 24%
%Inh (CDC2L1): 0%
%Inh (CDC2L2): 21%
%Inh (CDC2L5; [1]): 0%
%Inh (CDK11): 73%
%Inh (CDK2): 0%
%Inh (CDK3): 7%
%Inh (CDK4-cyclinD1; [1]): 9%
%Inh (CDK4-cyclinD3; [1]): 13%
%Inh (CDK4; [1]): 0%
%Inh (CDK5): 0%
%Inh (CDK7): 80%

COc1cc(Nc2nccc(N3CCC(NC(=O)Nc4ccc5c(c4)OCO5)C3)n2)cc(OC)c1OC (stereo not shown) [GSK1379766]
%Inh (CAMK1): 28%
%Inh (CAMK2A): 0%
%Inh (CAMK2B): 0%
%Inh (CAMK2D): 14%
%Inh (CAMK2G): 28%
%Inh (CAMK4): 0%
%Inh (CAMKK1): 21%
%Inh (CAMKK2): 24%
%Inh (CASK): 4%
%Inh (CDC2L1): 0%
%Inh (CDC2L2): 18%
%Inh (CDC2L5; [1]): 0%
%Inh (CDK11): 2%
%Inh (CDK2): 0%
%Inh (CDK3): 2%
%Inh (CDK4-cyclinD1; [1]): 0%
%Inh (CDK4-cyclinD3; [1]): 14%
%Inh (CDK4; [1]): 0%
%Inh (CDK5): 0%
%Inh (CDK7): 0%

O=C(Nc1n[nH]c2nc(-c3cccc(O)c3)ccc12)C1CC1 [SB-711805]
%Inh (CAMK1): 0%
%Inh (CAMK2A): 0%
%Inh (CAMK2B): 0%
%Inh (CAMK2D): 0%
%Inh (CAMK2G): 0%
%Inh (CAMK4): 0%
%Inh (CAMKK1): 0%
%Inh (CAMKK2): 0%
%Inh (CASK): 0%
%Inh (CDC2L1): 0%
%Inh (CDC2L2): 0%
%Inh (CDC2L5; [1]): 46%
%Inh (CDK11): 0%
%Inh (CDK2): 38%
%Inh (CDK3): 49%
%Inh (CDK4-cyclinD1; [1]): 20%
%Inh (CDK4-cyclinD3; [1]): 25%
%Inh (CDK4; [1]): 15%
%Inh (CDK5): 0%
%Inh (CDK7): 23%

O=C(Nc1c(F)cccc1F)c1cc(C(=O)c2ccccc2F)c[nH]1 [GSK1326180]
%Inh (CAMK1): 17%
%Inh (CAMK2A): 2%
%Inh (CAMK2B): 0%
%Inh (CAMK2D): 1%
%Inh (CAMK2G): 8%
%Inh (CAMK4): 5%
%Inh (CAMKK1): 0%
%Inh (CAMKK2): 0%
%Inh (CASK): 3%
%Inh (CDC2L1): 0%
%Inh (CDC2L2): 0%
%Inh (CDC2L5; [1]): 0%
%Inh (CDK11): 6%
%Inh (CDK2): 0%
%Inh (CDK3): 16%
%Inh (CDK4-cyclinD1; [1]): 33%
%Inh (CDK4-cyclinD3; [1]): 0%
%Inh (CDK4; [1]): 14%
%Inh (CDK5): 0%
%Inh (CDK7): 0%

CC(C)NCC(Cc1ccccc1)NC(=O)c1cc(Br)c(-c2ccnc3[nH]ccc23)s1.Cl.Cl (stereo not shown) [GSK1383281]
%Inh (CAMK1): 34%
%Inh (CAMK2A): 0%
%Inh (CAMK2B): 0%
%Inh (CAMK2D): 15%
%Inh (CAMK2G): 15%
%Inh (CAMK4): 29%
%Inh (CAMKK1): 33%
%Inh (CAMKK2): 19%
%Inh (CASK): 0%
%Inh (CDC2L1): 0%
%Inh (CDC2L2): 39%
%Inh (CDC2L5; [1]): 0%
%Inh (CDK11): 31%
%Inh (CDK2): 0%
%Inh (CDK3): 0%
%Inh (CDK4-cyclinD1; [1]): 0%
%Inh (CDK4-cyclinD3; [1]): 0%
%Inh (CDK4; [1]): 0%
%Inh (CDK5): 0%
%Inh (CDK7): 16%
